From PubChem BioAssay
A selection: hits, their analogues and other compounds. The true share with any hit is near 11%.
Pf growth 48h = Primary qHTS for delayed death inhibitors of the malarial parasite plastid, 48 hour incubation | P. falciparum luciferase growth in erythrocytes, 48 h | Potency, µM (highest dose often 28.7 µM), inactives show at the top dose activity change, negative = inhibition, hits mostly inhibitors | actives 5.9% (n = 310,000) | AID 504832, 2011
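First compound was added to culture medium, then infected red cells at 0.1% parasitemia and 2% hematocrit (final). After incubation at 37 C under 5% CO2, luciferase detection reagent was dispensed and light output recorded.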
AMA1 RON2 block = qHTS for Inhibitors of AMA1-RON; Towards Development of Antimalarial Drug Lead: Primary Screen; Plasmodium falciparum AMA1 (3D7) - RON2 peptide interaction; Potency, µM (doses to about 58.2 µM), without a hit: at the top dose activity change, negative = inhibition, usual class: inhibitors; actives 0.2% (n = 360,000); AlphaScreen AMA1-biotinylated RON2 peptide binding;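 note: 0% = vehicle wells and -100% = peptide control; nearly all actives have a fitted effect of over 45% in size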
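AMA1 (3D7) with his tag at 25 nM final met compounds first, then biotinylated RON2 peptide at 25 nM; detection used donor plus acceptor beads, 10 µg/mL apiece, read by AlphaScreen after 30 min at room temperature.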
Pf growth 96h = Primary qHTS for delayed death inhibitors of the malarial parasite plastid, 96 hour incubation | P. falciparum luciferase reporter growth, 96 h | Potency, µM (titrated, usually from 28.7 µM), without a hit: at the top dose activity change, negative = inhibition, usual class: inhibitors | actives 6.9% (n = 320,000)
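P. falciparum expressing integrated firefly luciferase grown in erythrocytes (2% hematocrit, 0.05% parasitemia final) with compounds for 96 hours at 37 C, 5% CO2. Growth inhibition read as loss of luminescence after adding luciferase detection reagent.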
HCV inhibitor = qHTS Assay for Inhibitors of Hepatitis C Virus (HCV) | Huh7.5.1 HCVcc-Cre infection, luciferase reporter, 44 h | Potency, µM (titrated, usually from 41.8 µM), inactives show at the top dose activity change, negative = inhibition, usual class: inhibitors | actives 3.4% (n = 340,000) | AID 651820, 2012
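Compounds are dispensed onto cells plated 4 h earlier at 1,000 per well, with HCVcc-Cre virus (about 0.5 moi) added next. Following 44 h of culture, luminescent signal is measured for 15 sec after 15 min with substrate at room temperature.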
* hit, by the source's call; ? = inconclusive; / = no result shown; [ ] = dose if it differs, or a comment. Calls come from the whole dose curve; as a rule, active = well fitted curve in the direction sought with a large enough effect; inconclusive = small, poorly fitted or top-dose-only effect, or another doubt; inactive = no such curve, though single readings can be large; an effect the other way counts as inactive or inconclusive. Unless noted, % is set by controls: 0 for no effect and ±100 for the full control effect; potency is the fitted concentration of half-maximal effect.

SMILES	Pf growth 48h	AMA1 RON2 block	Pf growth 96h	HCV inhibitor
CC(NC(=O)NC(N)=O)(C(F)(F)F)C(F)(F)F	23%	6%	7.4µM*	11%
CCCCCC[n+]1c(-c2ccc(Cl)cc2Cl)csc1Nc1ccccc1	1.2µM*	-5%[2.32 µM]	?	7%
CCCCNC(=O)CC(=O)Nc1ccccc1C(=O)O	35%	11%	94%	19%
NC(=O)C1=CC2C3C=CC2(O)C(=O)OC3O1 (stereo unspecified)	/	10%	/	8.9µM*
CCCCCOC(=O)Nc1nc(=O)n(C2O[C@H](C)[C@@H](O)[C@@H]2O)cc1F (stereo partly specified)	-29%	/	?	/
COc1ccccc1-c1c(C)nn2c(N3CCC(C)CC3)cc(C)nc12	?	7%	?	10µM*
O=C1NC[C@@H](CCCCN2CCN(CCc3ccc(O)cc3)C(=O)C2=O)N(Cc2ccccc2)C1=O	/	63%	/	/
O=C(NCCc1ccccc1)C1CCCN(S(=O)(=O)c2cccc3nsnc23)C1 (stereo unspecified)	-17%	-8%	1.2µM*	-21%
C#CCOCCOCCOCCNc1nc(N2CCN(C(=O)CCCCCCCCCCNC(=O)[C@H](CO)n3cc(CCCSC)nn3)CC2)nc(N2CCN(C(=O)CCCCCCCCCCNC(=O)[C@H](CCCCN)n3cc(C[C@@H](C)CC)nn3)CC2)n1	1.3µM*	/	1.9µM*	?
CCn1c(SCC(N)=O)nnc1C(C)C	13%	-3%	8.3µM*	3%
COc1ccc(N2CCN(c3ncnc4scc(-c5ccc(F)cc5)c34)CC2)cc1	?	13µM*	12µM*	?
N#CCc1ccc(OC(=O)c2cccnc2Cl)cc1	/	-3%	/	14%
CN1CCN(c2ncnc3c2ncn3[C@H]2CN(Cc3ccco3)C[C@@H](CO)O2)CC1	/	-2%	/	/
CCOC(=O)c1c(-c2ccc(-c3ccccc3)cc2)csc1NC(=O)CCN1CCOCC1	?	-7%[11.6 µM]	4.7µM*	?
Cc1ccc(C(=O)NNC(=O)c2ccc(S(=O)(=O)N(C)c3ccccc3)cc2)cc1	45%	53%	62%	-4%
COc1ccc(C)cc1NC(=O)NCCC1=CCCCC1	15µM*	-3%	55%	0%
Cc1ccc(-c2cc(C(=O)Nc3cc(C)on3)c3ccccc3n2)cc1	?	-6%	104%	15%
Cc1ccc(-n2c(C)cc(/C=N/NC(=O)CC3(C)OCCO3)c2C)c(C)c1	9.3µM*	89%	-23%	-3%
OC1(c2ccc(Br)cc2)CN(c2ccccc2)C2=[N+]1CCS2 (stereo unspecified)	?	-17%	?	?
COc1cccc(N2CCN(C(=O)C3CCN(S(=O)(=O)c4ccc5c(c4)CC(C)N5C(C)=O)CC3)CC2)c1 (stereo unspecified)	?	-3%	?	11µM*
O=[N+]([O-])c1ccc(Sc2cccc3cccnc23)c2cccnc12	?	-6%	?	10µM*
Cn1nc(C(C)(C)C)cc1C(=O)N1CCCCC1c1cc(C(=O)Nc2ccccc2Cl)no1 (stereo unspecified)	/	25%	/	/
COc1cc(NC(=O)c2cc3ccccc3cc2O)c(OC)cc1Cl	2.1µM*	-1%	1.3µM*	10µM*
COc1ccccc1Nc1nc2ccccc2[nH]1	?	1%	?	-19%
O=C(CNc1cccc(S(=O)(=O)N2CCOCC2)c1)Nc1ccccc1F	0%	8%	-29%	0%
SMILES	Pf growth 48h	AMA1 RON2 block	Pf growth 96h	HCV inhibitor
COC(=O)c1ccc(NC(=O)c2sc3nc(-c4ccccc4)cn3c2C)cc1	?	-7%	20%	?
COc1ccc(CCNC(=O)c2ccc(-c3ccc([N+](=O)[O-])cc3Cl)o2)cc1OC	27%	-30%	-23%	7.1µM*
O=C(Nc1ccncc1)C1(c2ccccc2)CCCC1	?	-3%	-1%	3%
O=C(c1[nH]c(C(F)(F)F)nc1-c1ccccc1)N1CCc2ccccc2C1	/	-14%	/	/
CCN(Cc1ccccc1)c1ccc(/C=N/N=C(N)N)cc1	1.5µM*	?	1.7µM*	?
COc1ccc(Cl)cc1NC(=O)CN1CCC(n2nnc3cc(C)ccc32)CC1	?	-3%	8%	5µM*
Cc1ccc2[nH]c(=O)c(CN(CCc3ccccc3)C(c3nnnn3Cc3ccco3)C(C)C)cc2c1 (stereo unspecified)	3.3µM*	4%	?	-27%
Cc1cccc(Nc2ccccc2C(=O)OCC(=O)NCc2ccco2)c1C	?	-4%	12µM*	-16%
COc1ccc(-c2c(C#Cc3ccsc3)c3cc(-c4ccc(OC)nc4)ccc3n2C)cc1	?	-1%	?	13%
CCOc1ccc2[nH]c(=O)c(CN(CCO)C(c3nnnn3C3CCCCC3)C(C)C)cc2c1 (stereo unspecified)	3.3µM*	-9%	-18%[5.75 µM]	16%
O=C(Cn1nnc2ccccc21)c1ccc(Cl)cc1	59%	9%	33%	-7%
CCCCNC(=O)C1CCN(S(=O)(=O)c2c(C)noc2/C=C\c2ccc(OC)cc2)CC1	/	24%	10µM*	-3%
O=C(O)CNS(=O)(=O)c1ccc(C2CCCCC2)cc1	4%[5.75 µM]	-9%	0.47µM*	18%
O=C(NNC(=O)C12CC3CC(CC(C3)C1)C2)c1ccccn1	4.1µM*	77%	4.1µM*	?
COC(=O)c1cccnc1-n1c(=O)c2cccnc2n(Cc2ccc([N+](=O)[O-])cc2)c1=O	10µM*	-4%	?	0%
COc1ccc(C(c2nnnn2CC2CCCO2)N2CCN(c3cccc(C)c3C)CC2)cc1 (stereo unspecified)	9.3µM*	-1%	3%	-1%
Cc1cc(/C=C2\SC(=S)N(C)C2=O)c(C)n1-c1ccccc1O	/	-17%	/	7.1µM*
CCCN1CCN(C(=O)C2CCN(S(=O)(=O)c3c(C)noc3/C=C/c3ccc(C)cc3)CC2)CC1	?	-3%	?	?
CCc1cccc(OCC2Cn3c(nc4c3c(=O)[nH]c(=O)n4C)O2)c1 (stereo unspecified)	5%	5%	12µM*	-16%
COc1cc(C2C(C(C)=O)=C(O)C(=O)N2Cc2ccccc2)ccc1O (stereo unspecified)	36%	3%	39%	9%
CC(C)Oc1cccc(C(=O)NC(=S)Nc2ccc(N3CCN(C)CC3)cc2)c1	13µM*	-5%	12µM*	?
COc1ccc(C2=NCCn3nc4cc(OC)ccc4c32)cc1	15%	12%	0%	-14%
CCOC(=O)c1ccc(N=C2SC(C(=O)Nc3ccc(C(=O)O)cc3)CC(=O)N2Cc2cccs2)cc1 (stereo unspecified)	?	-10%	13%	28%
COc1ccc(NC(=O)Cn2nnc(-c3ccccc3NC(=O)c3cccs3)n2)cc1	1.9µM*	1%	?	?
CC(C)CCN1CCN(Cc2nc3ccccc3s2)CC1CCO (stereo unspecified)	4%	-7%	0%	-14%
O=C(Nc1ccc(F)cc1)c1cc(S(=O)(=O)Nc2ccc(F)cc2)cs1	13%	-23%	12µM*	-2%
O=[N+]([O-])c1ccc(-c2nnc(-c3ccccc3)c(NCCCO)n2)cc1	?	2%	5.2µM*	8%
